Where “and” joins values, the source holds several entries; their conditions need not be identical. Equal entries are not always repeated. Inconclusive results are not listed. A call without a number means that no potency is given here. Calls of active or inactive are those of the source. Unless noted, the call rests on the fitted dose curve; in most records, active means well fitted curve in the direction sought with a large enough effect in the repeat runs; inconclusive means weak or mixed curves; inactive means no such curve, though single readings can be large; an effect the other way counts as inactive or inconclusive.
What was measured:
[1] = A CellTox Green Cytotoxicity Assay to monitor cytotoxicity in HEK293 cells - 32 hour (AID 1224881); further: nearly all actives have a fitted effect of over 40% in size; further: potency means the concentration at half of the fitted maximal effect
Procedure, shortened: (§1)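 Real-time, in one plate: 600 HEK293 cells/well with dead-cell DNA dye, pinned compound after 5 h, 37 C incubation over 40 h; viable cells give no appreciable fluorescence.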

[2] = A CellTox Green Cytotoxicity Assay to monitor cytotoxicity in HepG2 cells - 0 hour (AID 1224882); further: nearly all actives have a fitted effect of over 35% in size
Procedure, shortened: (§2)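 Cytotoxicity was tracked as dead-cell DNA fluorescence in HepG2 cells treated with test compounds at 37 C; each time-point value comes from one kinetic series spanning 0, 8, 16, 24, 32 and 40 h.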

[3] = A CellTox Green Cytotoxicity Assay to monitor cytotoxicity in HepG2 cells - 32 hour (AID 1224883); further: nearly all actives have a fitted effect of over 50% in size; further: potency means the concentration at half of the fitted maximal effect
Procedure, shortened: as §2

[4] = A CellTox Green Cytotoxicity Assay to monitor cytotoxicity in HEK293 cells - 8 hour (AID 1224884); further: nearly all actives have a fitted effect of over 35% in size; further: potency means the concentration at half of the fitted maximal effect
Procedure, shortened: as §1

[5] = qHTS RealTime-Glo MT Cell Viability Assay in HepG2 cells - 16 hour (AID 1224885); further: nearly all actives have a fitted effect of over 50% in size; further: potency means the concentration at half of the fitted maximal effect
Procedure, shortened: (§3)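 Cells + NanoLuc/prosubstrate dispensed (600 cells/well) → 5 h at 37 C/5% CO2 → compounds in DMSO transferred → 40 h incubation at 37 C, luminescence read at 0, 8, 16, 24, 32, 40 h.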

[6] = qHTS RealTime-Glo MT Cell Viability Assay in HEK293 cells - 8 hour (AID 1224887); further: nearly all actives have a fitted effect of over 50% in size; further: potency means the concentration at half of the fitted maximal effect
Procedure, shortened: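 Kinetic, non-lysing viability readout. Seed HEK293 (600/well) with reagent, incubate 5 h at 37 C/5% CO2, pin 23 nL compound in DMSO, incubate at 37 C, read luminescence at 0, 8, 16, 24, 32, 40 h.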

[7] = A CellTox Green Cytotoxicity Assay to monitor cytotoxicity in HEK293 cells - 16 hour (AID 1224888); further: nearly all actives have a fitted effect of over 35% in size
Procedure, shortened: as §1

[8] = qHTS RealTime-Glo MT Cell Viability Assay in HepG2 cells - 0 hour (AID 1224889); further: nearly all actives have a fitted effect of over 50% in size; further: potency means the concentration at half of the fitted maximal effect
Procedure, shortened: as §3

[9] = A CellTox Green Cytotoxicity Assay to monitor cytotoxicity in HepG2 cells - 8 hour (AID 1224890); further: nearly all actives have a fitted effect of over 45% in size; further: potency means the concentration at half of the fitted maximal effect
Procedure, shortened: as §2

[10] = qHTS assay to identify small molecule antagonists of the androgen receptor (AR) signaling pathway using the MDA cell line in the presence of 0.5 nM R1881 - cell viability counter screen (AID 1259242); further: nearly all actives have a fitted effect of over 45% in size
Procedure, shortened: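 Cells seeded at 3,000/well and allowed 5 hr at 37C, 0% CO2 before compound transfer and R1881 (0.5 nM final) addition; 16 hr later, live-cell protease fluorescence indicated cytotoxicity.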

[11] = target: Estrogen receptor (Homo sapiens) (UniProt P03372); assay: qHTS assay to identify small molecule antagonists of the estrogen receptor alpha (ER-alpha) signaling pathway using the BG1 cell line in the presence of 0.1 nM 17-beta-estradiol (AID 1259244); further: nearly all actives have a fitted effect of over 50% in size; further: potency means the concentration at half of the fitted maximal effect
Procedure, shortened: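 Luciferase signal from VM7Luc4E2 ERE-reporter cells, co-dosed with test compound and 0.1 nM final 17beta-estradiol for 22 h, read with ONE-Glo.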

[12] = qHTS assay to identify small molecule phospholipidosis (PLD) inducers (AID 1259344; active means well fitted curve in the direction sought with a large enough effect; an effect the other way counts as inactive or inconclusive)
Procedure, shortened: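 Phospholipid accumulation was scored by imaging: fixed, Hoechst-counterstained HepG2 cells stained with LipidTOX Red after 24 h compound exposure at 37 C. Read-outs were pit count and pit intensity per well or per cell, with amiodarone and DMSO controls.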

[13] = qHTS assay to identify small molecule HDAC inhibitors (AID 1259364); further: potency means the concentration at half of the fitted maximal effect;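 further: wild-type HCT-116 cells with endogenous class I/II HDAC activity; nearly all actives have a fitted effect of over 45% in size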
Procedure, shortened: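 HCT-116 wt cells, 1,500/well, overnight attach. Compounds (DMSO) 2 h, 37 °C. HDAC-Glo I/II, 30 min RT. Luminescence.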

[14] = qHTS assay to identify small molecule HDAC inhibitors - cell viability counter screen (AID 1259365)
Procedure, shortened: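 Viability readout: CellTiter-Glo luminescence. Wild-type HCT-116 cells, 2hr compound treatment following overnight attachment at 37 C.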

[15] = qHTS assay to identify small molecule agonists of the sonic hedgehog signaling (Shh) pathway - cell viability counter screen (AID 1259366); further: nearly all actives have a fitted effect of over 50% in size; further: potency means the concentration at half of the fitted maximal effect
Procedure, shortened: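 Viability measured fluorometrically (CellTiter-Fluor, 1hr, 37C) in 3T3 Gli1-Luc reporter cells after 23hr compound exposure within a 24hr incubation at 37C/5% CO2.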

[16] = qHTS assay to identify small molecule antagonists of the sonic hedgehog signaling (Shh) pathway - cell viability counter screen (AID 1259367); further: nearly all actives have a fitted effect of over 55% in size; further: potency means the concentration at half of the fitted maximal effect
Procedure, shortened: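 Viability was read by CellTiter-Fluor fluorescence in the same wells, reagent added 23 hr into compound treatment and incubated 1 hr at 37C. The 3T3 Gli1-Luc reporter cells (2,000/well) received conditioned medium after compound and ran 24 hr.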

[17] = qHTS assay to identify small molecule agonists of the sonic hedgehog signaling (Shh) pathway (AID 1259368; calls by dose curve; further: nearly all actives have a fitted effect of over 15% in size; further: potency means the concentration at half of the fitted maximal effect)
Procedure, shortened: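 Following a 24 hr incubation with DMSO-dissolved compounds at 37 C, 5% CO2, Gli1-Luc NIH/3T3-derived cells received luciferase reagent for 30 min at room temperature prior to luminescence measurement.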

[18] = qHTS RealTime-Glo MT Cell Viability Assay in HEK293 cells - 24 hour (AID 1224886); further: nearly all actives have a fitted effect of over 50% in size; further: potency means the concentration at half of the fitted maximal effect
Procedure, shortened: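 Tox21 10K qHTS, HEK293, 600 cells/well, RealTime-Glo reagent co-dispensed with cells; 5 h preincubation, compound by pintool, 37 C, luminescence at 0–40 h.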

[19] = qHTS assay to identify small molecule antagonists of the estrogen receptor alpha (ER-alpha) signaling pathway using the BG1 cell line in the presence of 0.1 nM 17-beta-estradiol - cell viability counter screen (AID 1259241); further: nearly all actives have a fitted effect of over 40% in size
Procedure, shortened: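 The cell line endogenously expresses full-length ER-alpha and carries four EREs driving luciferase. Cells are cultured 5 days hormone-free, treated 22 hr with compounds and 0.1 nM estradiol, then viability is read by fluorescence.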

[20] = target: Androgen receptor (Homo sapiens) (UniProt P10275); assay: qHTS assay to identify small molecule antagonists of the androgen receptor (AR) signaling pathway using the MDA cell line in the presence of 0.5 nM R1881 (AID 1259243); further: nearly all actives have a fitted effect of over 50% in size; further: potency means the concentration at half of the fitted maximal effect
Procedure, shortened: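 Luminescence from an AR/GR-responsive MMTV-luciferase construct in MDA-kb2 breast carcinoma cells, read 30 min after ONE-Glo, following 16 hr co-treatment with compounds and 0.5 nM R1881.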

Sequence of Estrogen receptor (Homo sapiens) (P03372 whole entry, looked up): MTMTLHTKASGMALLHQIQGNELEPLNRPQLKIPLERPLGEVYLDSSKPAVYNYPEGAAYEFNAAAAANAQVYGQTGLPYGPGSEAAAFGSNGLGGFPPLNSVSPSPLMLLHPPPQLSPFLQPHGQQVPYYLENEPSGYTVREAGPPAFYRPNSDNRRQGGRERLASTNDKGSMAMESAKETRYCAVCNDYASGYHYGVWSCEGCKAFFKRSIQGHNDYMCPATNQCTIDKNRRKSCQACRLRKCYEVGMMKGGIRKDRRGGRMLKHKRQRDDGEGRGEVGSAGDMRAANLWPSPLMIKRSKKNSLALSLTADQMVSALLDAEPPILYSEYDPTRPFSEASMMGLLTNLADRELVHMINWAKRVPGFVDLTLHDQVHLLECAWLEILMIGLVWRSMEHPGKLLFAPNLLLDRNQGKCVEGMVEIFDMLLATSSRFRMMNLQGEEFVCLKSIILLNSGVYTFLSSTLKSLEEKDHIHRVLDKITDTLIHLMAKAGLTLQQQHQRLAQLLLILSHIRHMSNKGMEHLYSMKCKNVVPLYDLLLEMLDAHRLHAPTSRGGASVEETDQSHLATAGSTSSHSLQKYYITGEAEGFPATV
Sequence of Androgen receptor (Homo sapiens) (P10275 whole entry, looked up): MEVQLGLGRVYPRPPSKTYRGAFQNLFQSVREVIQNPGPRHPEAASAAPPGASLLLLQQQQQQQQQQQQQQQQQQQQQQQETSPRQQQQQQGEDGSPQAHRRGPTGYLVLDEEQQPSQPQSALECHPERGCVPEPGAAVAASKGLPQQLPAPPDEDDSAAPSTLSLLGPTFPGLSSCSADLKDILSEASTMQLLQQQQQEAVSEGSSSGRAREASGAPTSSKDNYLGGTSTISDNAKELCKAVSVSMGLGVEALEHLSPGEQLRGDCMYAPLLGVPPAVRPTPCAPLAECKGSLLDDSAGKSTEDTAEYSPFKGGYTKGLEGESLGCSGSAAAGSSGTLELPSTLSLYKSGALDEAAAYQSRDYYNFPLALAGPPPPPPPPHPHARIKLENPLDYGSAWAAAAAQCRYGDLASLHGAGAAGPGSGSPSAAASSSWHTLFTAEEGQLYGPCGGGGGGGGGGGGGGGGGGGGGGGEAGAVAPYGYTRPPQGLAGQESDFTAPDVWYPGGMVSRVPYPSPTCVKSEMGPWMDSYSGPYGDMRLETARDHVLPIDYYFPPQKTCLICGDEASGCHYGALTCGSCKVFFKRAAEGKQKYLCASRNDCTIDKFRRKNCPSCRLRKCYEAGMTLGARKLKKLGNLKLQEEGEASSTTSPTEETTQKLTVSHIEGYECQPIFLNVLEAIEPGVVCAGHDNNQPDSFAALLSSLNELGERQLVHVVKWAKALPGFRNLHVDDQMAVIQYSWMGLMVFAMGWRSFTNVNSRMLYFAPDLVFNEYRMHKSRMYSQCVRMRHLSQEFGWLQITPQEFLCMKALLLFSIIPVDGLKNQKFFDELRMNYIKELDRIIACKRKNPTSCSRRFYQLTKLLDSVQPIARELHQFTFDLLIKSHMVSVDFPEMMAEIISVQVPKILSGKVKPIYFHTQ

Structure (SMILES)	Potency [1]	Potency [2]	Potency [3]	Potency [4]	Potency [5]	Potency [6]	Potency [7]	Potency [8]	Potency [9]	Potency [10]	Potency [11]	outcome [12]	Potency [13]	Potency [14]	Potency [15]	Potency [16]	Potency [17]	Potency [18]	Potency [19]	Potency [20]
CC(C)=CCN1CC[C@@]2(C)c3cc(O)ccc3C[C@@H]1[C@@H]2C	inactive	inactive	inactive	inactive	inactive	inactive	inactive	inactive	inactive	inactive	inactive	inactive	inactive	inactive	inactive	inactive				
CCC1COC(Cn2cncn2)(c2ccc(Cl)cc2Cl)O1 (stereo unspecified)	inactive	inactive	inactive	inactive	inactive	inactive	inactive	inactive	inactive	inactive			inactive	inactive	inactive	inactive	inactive			
CCCCC(CC)COC(=O)c1ccccc1C(=O)OCC(CC)CCCC (stereo unspecified)	inactive	inactive	inactive		inactive	inactive	inactive	inactive	inactive	inactive	inactive	inactive	inactive	inactive	inactive	inactive	inactive	inactive	inactive	
C=Cc1cccc(CCl)c1	inactive	inactive	inactive		inactive	inactive		inactive	inactive	inactive	inactive		inactive	inactive	inactive	inactive	inactive	inactive	inactive	
CCOP(=S)(NC(C)C)Oc1ccccc1C(=O)OC(C)C (stereo unspecified)	inactive	inactive	inactive				inactive	inactive	inactive				inactive	inactive	inactive		inactive		inactive	
Nc1ccc(Cl)cc1C(=O)c1ccccc1F	inactive	inactive		inactive	inactive	inactive	inactive	inactive	inactive	inactive	inactive		inactive	inactive	inactive	inactive		inactive	inactive	10.6 µM (active)
c1ccc(N=NNc2ccccc2)cc1	50.7 µM (active) and 43.6 µM (active)	inactive		inactive		50.7 µM (active)	inactive		inactive	inactive	inactive		15.9 µM (active) and 24.3 µM (active)	inactive		inactive	inactive	inactive	inactive	
CCN1CCC2(CC1)COc1cc3c(cc12)N(C(=O)c1ccc(-c2ccc(-c4nnc(C)o4)cc2C)cc1)CC3		inactive	45.2 µM (active)	50.7 µM (active)	45.2 µM (active)	20.2 µM (active)		20.2 µM (active)	50.7 µM (active)		50.2 µM (active)		inactive	inactive	63.3 µM (active)	63.3 µM (active)	inactive	12.7 µM (active)		
c1ccc(Nc2ccc(Nc3ccccc3)cc2)cc1		inactive	inactive		inactive	15.4 µM (active)		inactive	inactive	inactive	inactive		inactive	inactive		inactive		21.8 µM (active)	inactive	
C[C@]12CC[C@H]3[C@@H](CCC4=CC(=O)CC[C@@H]43)[C@@H]1CC[C@@H]2OC(=O)CCc1ccco1		inactive	inactive	inactive	inactive	inactive	inactive	inactive	inactive	inactive			inactive	inactive	inactive	inactive	inactive	inactive	inactive	inactive
c1csc(-c2ccc(-c3cccs3)s2)c1		inactive	inactive	inactive	inactive	inactive		inactive	inactive	inactive	inactive		5.45 µM (active)	inactive	inactive	inactive	9.69 µM (active)	inactive	inactive	
O=C(Nc1ccc(F)cc1F)c1cccnc1Oc1cccc(C(F)(F)F)c1		inactive	inactive		inactive		inactive	inactive	inactive	inactive			inactive	inactive		inactive	inactive	inactive		
C#CC1(O)CCCCC1	inactive	inactive		inactive	inactive	inactive		inactive	inactive	inactive			inactive	inactive	inactive	inactive	inactive	inactive	inactive	
CCCCN(CCCC)C(=S)S	inactive	inactive		inactive	inactive			inactive	inactive	inactive	inactive		inactive	inactive			inactive	inactive	inactive	
CNC(=O)O/N=C(\C)C(C)S(C)(=O)=O (stereo unspecified)	inactive	inactive		inactive	inactive	inactive	inactive	inactive	inactive	inactive			inactive	inactive	inactive		inactive	inactive		
